# From PubChem BioAssay
# Compounds with a hit are over-represented: about 2.4% of the library has one in this group of screens.
# D2 antagonist = antagonists of human D2 dopamine receptor; HEK293 TREx D2 cells, calcium flux, dopamine EC80; inhibition, % at 10 µM; actives 2% (n = 340,000); AID 485344; in the data active = inhibition above about 30%; inactive = below that, where a call was filed; also: 0% is about no effect
# Target sequence (P14416 whole entry, looked up): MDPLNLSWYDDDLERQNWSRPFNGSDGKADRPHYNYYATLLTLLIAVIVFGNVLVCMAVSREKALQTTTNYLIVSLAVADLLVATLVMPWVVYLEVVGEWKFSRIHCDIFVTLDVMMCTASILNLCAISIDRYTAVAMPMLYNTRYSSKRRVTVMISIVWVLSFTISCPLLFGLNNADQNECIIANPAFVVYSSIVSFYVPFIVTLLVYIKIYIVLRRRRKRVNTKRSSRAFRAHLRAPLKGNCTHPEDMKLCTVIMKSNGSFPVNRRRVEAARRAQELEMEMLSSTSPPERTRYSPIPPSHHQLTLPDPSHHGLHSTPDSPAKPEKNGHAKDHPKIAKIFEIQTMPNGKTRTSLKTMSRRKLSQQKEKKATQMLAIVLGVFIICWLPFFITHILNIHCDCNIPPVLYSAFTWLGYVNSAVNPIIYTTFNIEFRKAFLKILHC
#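 In this primary screen, negative modulation is detected by tracking calcium flux after an EC80 dopamine challenge in inducible HEK293 T-REx D2 cells preexposed to test compound for 180 s.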
# D2 PAM-1 = positive allosteric modulators of human D2 dopamine receptor; DiscoveRx D2 beta-arrestin cells, luminescence, 90 min; 100% = 57 uM dopamine signal; potentiation, % (test concentration not listed); actives 0.23% (n = 360,000); AID 624464; in the data active = potentiation above about 50%; inconclusive = mostly about 30% to 49%
#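 PathHunter beta-arrestin assay in DiscoveRx D2 cells. Compounds were added with an EC20 of dopamine (50 nM final) for 90 min at 37 deg C. Luminescence was read 1 h after detection reagent, with 57 uM dopamine as the EC100 control.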
# D2 ag-1 = D2 dopamine receptor (human) agonism. activation, % at 2 µM. AID 485358. HEK293 T-REx D2 cells, calcium flux agonist mode. actives 0.53% (n = 340,000). P14416;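 active = activation over 3 SD above normal in the single-dose calcium agonist read, cut at about 30% in these data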; also: 0% is about no effect
#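 HEK293 Trex D2 cells, tetracycline-induced, o/n 30 C 5% CO2; no-wash Ca dye, RT 30–90 min; 10-cycle baseline, 23 nl cpd added, kinetic Ca read 180 s; agonist hits = positive Ca response.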
# D2 ag-2 = agonists of human D2 dopamine receptor (beta-arrestin). P14416. DiscoveRx PathHunter D2 beta-arrestin, luminescence, 90 min; 100% = 57 uM dopamine signal. activation, % (test concentration not listed). actives 0.084% (n = 360,000). AID 624465; in the data active = activation above about 40%; inconclusive = between about 15% and that limit
#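 DiscoveRx PathHunter D2 beta-arrestin cells (2,100/well) attached overnight, then compound-stimulated 90 min at 37 C in HBSS/10 mM HEPES/0.1% Tween-20 buffer; beta-galactosidase complementation read by luminescence after 1 h at ambient temperature. Dopamine 57 uM final (EC100) as control.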
# D2 PAM-2 = positive allosteric modulators of human D2 dopamine receptor | HEK293 T-REx D2, calcium flux, EC20 dopamine potentiation | AID 485347 | potentiation, % at 10 µM | actives 0.34% (n = 340,000);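 active = potentiation over 3 SD above the plate norm, cut at about 30% in these data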; also: 0% is about no effect
#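 Primary screen. Calcium kinetics in induced HEK293 T-REx D2 cells: compound pre-addition 180 s, EC20 dopamine, 180 s more.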
# Numbers without * were called inactive; ? = inconclusive; · = not tested or not shown.
SMILES,D2 antagonist,D2 PAM-1,D2 ag-1,D2 ag-2,D2 PAM-2
CCc1nn(C(C)C(=O)N2CCN(c3cccc(C(F)(F)F)c3)CC2)c(=O)c2cc3occc3n12 (centres undefined),·,·,1,·,0
CC1CC(C)CN(CCCSc2ccccc2)C1 (centres undefined),25,-38,0,-4,11
CC(OCC(O)CN(C)CCOc1ccccc1)c1ccc(Cl)cc1 (centres undefined),26,17,32*,6,-23
Cc1ccsc1C(=O)NNC(=O)c1csc(N2CCOCC2)n1,32*,-11,1,-8,-8
Cc1c(C(=O)N2CCC(C)CC2)c(S(=O)(=O)Nc2cccc(C#N)c2)c(C)n1C,·,·,2,·,8
O=C(Nc1ccncc1)c1cc2ccccc2cc1O,0,137*,3,?,20
C=C(C)C(=O)Nc1cccc(C2=NOC3(C2)C[C@H](C(N)=O)N(C(=O)COc2ccc(Cl)cc2)C3)c1 (some centres undefined),35*,-12,0,2,-1
COc1cc(CN(C)CCc2ccccc2)ccc1OCc1ccccc1,36*,-19,18,1,-11
Cc1cc(Cl)c2oc(C(=O)N(C)C3CCOC3)c(C)c2c1 (centres undefined),-7,-14,0,-2,88*
COc1ccc(-c2noc(-c3cc(C(C)C)[nH]n3)n2)cc1,·,·,0,·,2
CCOC(=O)C1=C(C)n2c(s/c(=C3\C(=O)Nc4ccccc43)c2=O)=NC1c1ccc(OC)cc1 (centres undefined),40*,-37,0,-3,8
COc1ccc(OC)c(NC(=O)CCc2c(C)nn(-c3ccc(N4CCCC4)nn3)c2C)c1,·,·,1,·,5
CC1(C)CC(=O)C2=C(C1)OC(N)=C(C#N)C21CCN(Cc2ccccc2)CC1,-16,-22,3,2,7
Cc1noc(/C=C/N(C)C)c1S(=O)(=O)N1CCCC(C(=O)Nc2ccc(F)cc2F)C1 (centres undefined),54*,-5,0,1,-1
CN1CCN(C(=O)c2ccccc2NC(=O)c2cccs2)CC1,37*,5,1,-3,5
Cc1ccc2onc(CNC(=O)NCc3ccccc3)c2c1,·,·,-1,·,1
CC1(C(=O)NCc2ccc(F)cc2)Oc2ccccc2NC1=O (centres undefined),76*,5,0,0,-15
O=C(Nc1cccc(Cl)c1)c1ccc2nc(CCc3ccccc3)oc2c1,·,·,2,·,-3
CCC(=O)N1CCc2cc(Br)cc(S(=O)(=O)CCC(=O)N3CCN(c4ccccc4F)CC3)c21,·,·,0,·,-13
COc1ccc(-n2c(SCC(=O)Nc3ccccc3)nc(O)cc2=O)cc1,5,11,0,1,0
COc1ccc(-n2c(=O)c3c(c4cc(OC)ccc4n3C)n(Cc3ccc(F)cc3Cl)c2=O)cc1,·,·,1,·,7
O=C(CN1C(=O)COc2ccc(S(=O)(=O)N3CCOCC3)cc21)N1CCN(c2cccc(C(F)(F)F)c2)CC1,·,·,1,·,-22
CC1CCC(N2CC(=O)N(C3CCCCC3)C(c3ccc(Cl)cc3)C2=O)CC1 (centres undefined),·,·,1,·,5
CC1(c2ccc(OC(F)F)cc2)NC(=O)N(CC(=O)Nc2cccc(F)c2)C1=O (centres undefined),-14,-4,33*,1,2
Cc1nc2cc(-c3ccccc3)nn2c(C)c1CCC(=O)N1CCN(c2ccccn2)CC1,36*,·,-2,·,-7
SMILES,D2 antagonist,D2 PAM-1,D2 ag-1,D2 ag-2,D2 PAM-2
CCOC(=O)c1ccc(N(C(=O)c2ccco2)C(C(=O)NC2CCCC2)c2ccncc2)cc1 (centres undefined),36*,6,0,3,5
COc1ccc(CN2CCc3ccccc3C2)c(OC)c1,24,-23,-2,-2,-22
OC(COCc1ccccc1)CN1CCc2ccccc2C1 (centres undefined),47*,-27,0,-1,-27
CC(=O)c1ccc(Nc2nc3c(S(=O)(=O)c4ccccc4)nnn3c3ccc(Cl)cc23)cc1,·,·,0,·,-2
O=C(O)CNCC1COc2ccccc2O1 (centres undefined),-22,6,0,-3,-7
CCOCN(C(=O)Cn1cnc2cc(C)c(C)cc21)c1c(C)cccc1CC,·,·,0,·,17
O=C(CCN1CCN(Cc2ccccc2)CC1)Nc1ccc(OCc2ccccc2)cc1,42*,-22,0,0,-19
Cc1ccc(C(=O)Nc2cc(C(F)(F)F)ccc2-n2cncn2)o1,2,3,0,-4,0
FC(F)(F)c1ccc(C2[C@H]3CN(Cc4ccc(-c5ccccc5)cc4)[C@H](c4ccccc4)C34CC2(c2ccccc2)C4)cc1 (some centres undefined),35*,-1,0,0,7
CCCCCCSc1ccc(-c2nc3ccc(C)cn3c2NCc2ccccc2)cc1OC,2,-7,1,-9,-5
Cc1ccc(-n2nnc3c(SCC(=O)NCC4CCCO4)ncnc32)cc1 (centres undefined),46*,-2,-1,3,·
O=C(CN1CCC(n2nnc3cc(F)ccc32)CC1)NNC(=O)c1ccccc1,9,-19,0,-3,16
Cc1ccc(N=Cc2sc(O)c3ccccc23)cc1,-6,-1,65*,12,-7
Cc1ccc(CNc2ccc(O)cc2)cc1,-6,70*,1,?,·
COc1cc(NC(=O)CCn2nc(C)c(S(=O)(=O)N3CCCCC3)c2C)cc(OC)c1OC,·,·,-1,·,7
O=C1CSC(c2cccnc2)N1Cc1cccnc1 (centres undefined),-17,7,0,-2,-1
CN(C(=O)COC(=O)C12CC3CC(CC(C3)C1)C2)c1c(N)n(Cc2ccccc2)c(=O)[nH]c1=O,47*,-12,0,-3,6
Cc1ccc(C2C(C(=O)c3cccs3)=C(O)C(=O)N2CCN2CCOCC2)o1 (centres undefined),11,-10,-2,-4,38*
CCN(c1ccccc1)S(=O)(=O)c1ccc2[nH]c(=O)c(=O)[nH]c2c1,33*,-4,-3,-6,·
CN(CC(=O)N1CC=C(c2ccccc2)CC1)S(=O)(=O)c1ccc2c(c1)c(=O)n(C)c(=O)n2C,31*,-19,-1,4,4
CCN(C(=O)c1c(-c2ccccc2Cl)noc1C)C1CCCCC1,-12,-9,-1,-2,47*
CCOC(=O)C1(Cc2ccccc2C(F)(F)F)CCN(C2CCC2)CC1,32*,-31,-2,-5,-18
COc1cc(NC(=O)COc2cccc(OC)c2)cc(OC)c1,-14,-1,-2,0,-3
O=C(Nc1ccccc1)c1nc[nH]c1C(=O)N1CCc2ccccc2C1,10,-18,0,2,-27
Cc1ccc(CN2C(=O)c3oc4ccc(C)cc4c(=O)c3C2c2ccc(O)cc2)cc1 (centres undefined),·,·,0,·,15
COc1cccc(NC(=O)CNC(=O)Cn2c(C)cc3ccccc3c2=O)c1,·,·,0,·,-5
